Sampled rows, rich in hits. Any-hit rate of the full collection: about 14%.
Pf growth 96h: inhibits malaria parasite growth, 96 h. P. falciparum luciferase reporter growth, 96 h. Potency, µM (doses to about 28.7 µM), for inactives: at the top dose activity change, negative = inhibition, most hits filed as inhibitors. 320,000 tested, 6.9% active; also: potency is read from the fitted curve at half-maximal effect
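96 h incubation, 37 C, 5% CO2, of luciferase-reporter P. falciparum-infected RBCs (2% hematocrit, 0.05% parasitemia final) with test compounds; endpoint luminescence.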
LASV entry inh: Lassa virus entry inhibition; Lassa virus pseudotype entry inhibition, cell reporter; Potency, µM (top dose mostly 37.9 µM), for inactives: top-dose activity change, negative = inhibition, hits mostly inhibitors; 300,000 tested, 1.2% active; AID 540256; calls by dose curve; tested in HEK293 cells; also: potency is read from the fitted curve at half-maximal effect; nearly all actives have a fitted effect of over 50% in size
MARV entry inh: inhibitors of Marburg virus binding or cell entry; Potency, µM (highest dose often 37.8 µM), for inactives: top-dose activity change, negative = inhibition, actives largely listed as inhibitors; 300,000 tested, 1.8% active; Marburg virus pseudotyped entry inhibition, cell reporter; calls by dose curve; tested in HEK293 cells; also: potency is read from the fitted curve at half-maximal effect
HCMV antiviral: human cytomegalovirus inhibition. HFF cells, HCMV-luciferase reporter, 72 h; stronger effect = lower value. activity change, negative = inhibition, % at 57.5 µM. 410,000 tested, 4.5% active. AID 1259415; in the data active = activity change below about -60%; inconclusive = no clear call, values can overlap the other calls; inactive = above about -39%
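Inhibition of viral replication was scored as loss of reporter luminescence in HFFs infected with HCMV-luciferase (MOI 1 PFU/cell) for 72 h; compounds tested at 2 doses, normalized to buffer and Salinomycin controls.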
HCV inh: inhibitors of hepatitis C virus infection | Potency, µM (series often up to 41.8 µM), inactives show at the highest dose activity change, negative = inhibition, hits mostly inhibitors | 340,000 tested, 3.4% active | Huh7.5.1 HCVcc-Cre infection, luciferase reporter, 44 h; also: potency is read from the fitted curve at half-maximal effect
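HCVcc-Cre virus at an moi near 0.5 was added right after compound to cells cultured 4 h from seeding (1,000 cells/well). Luciferase activity was determined 44 h later, 15 min after substrate addition at RT.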
Pf growth 48h: inhibits P. falciparum growth in the first generation, 48 h | AID 504832 | P. falciparum luciferase growth in erythrocytes, 48 h | 310,000 tested, 5.9% active | Potency, µM (highest dose often 28.7 µM), without a hit: at the highest dose activity change, negative = inhibition, usual class: inhibitors; also: potency is read from the fitted curve at half-maximal effect
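First compound was added to culture medium, then infected red cells at 0.1% parasitemia and 2% hematocrit (final). After incubation at 37 C under 5% CO2, luciferase detection reagent was dispensed and light output recorded.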
* hit, by the source's call; i = inactive; ? = inconclusive; / = no result given; [ ] = another dose, or the depositor's remark. Unless noted, calls follow the shape of the dose curve; as a rule, active = well fitted inhibition curve with a large enough effect; inconclusive = small, poorly fitted or top-dose-only effect, or another doubt; inactive = no such curve, though single readings can be large or run the other way. % is scaled to controls: 0 for no effect and ±100 for the full control effect.

SMILES | Pf growth 96h | LASV entry inh | MARV entry inh | HCMV antiviral | HCV inh | Pf growth 48h
O=C(Cc1ccc(Cl)cc1Cl)Nc1cccc(S(=O)(=O)Nc2ccccc2F)c1 | 34% | 7.3µM* | ? | 9 | -11% | 2%
Cc1ccc(-c2cc(C(F)F)nc(NCc3cccnc3)n2)cc1 | 17% | ? | ? | 38 | 6.3µM* | 13µM*
COC(=O)c1cc2oc(C)cc2n1Cc1cc(C)ccc1C | / | / | 7%[46.1 µM] | -6 | / | /
COc1ccc(NC(=O)Nc2cc(C(=O)O)ccc2N2CC3CC(C2)c2cccc(=O)n2C3)c(OC)c1 (stereo not drawn) | -24% | -3%[46.1 µM] | 4%[46.1 µM] | ? | -1% | 0%
COC(=O)c1cncc(O)c1 | / | -2% | -5% | -20 | 12% | 15%
COc1ccc2cc1Oc1ccc(cc1)C[C@H]1c3c(cc4c(c3Oc3cc5c(cc3OC)CCN(C)[C@@H]5C2)OCO4)CCN1C | 1.5µM* | / | / | -38 | 14µM* | 1.9µM*
COc1cc(/C=N/n2cc(-c3ccccc3)[nH]c2=S)cc(OC)c1O | ? | / | / | 14 | 2% | 12µM*
COc1ccc(C2=NOC(Cn3nc(-c4ccccc4)cc3C(=O)NCc3ccco3)C2)cc1 (stereo not drawn) | / | / | / | -39 | ? | /
CNC(=O)C1CCC(Cn2c(=O)c3sccc3n(CC(=O)NCc3ccc(F)cc3)c2=O)CC1 (stereo not drawn) | / | -9%[46.1 µM] | / | 33 | / | /
CN(Cc1ccccc1F)c1nc(-c2cccnc2)nc2ccccc12 | ? | ? | ? | -6 | ? | ?
COc1ccc(C(c2nnnn2Cc2cccs2)N2CCN(c3ccc(F)cc3)CC2)cc1OC (stereo not drawn) | 13µM* | 8.2µM* | ? | 20 | -20% | 5.9µM*
CCc1ccc(CN(C(=O)c2nc(SC)ncc2Cl)C2CCS(=O)(=O)C2)cc1 (stereo not drawn) | / | -2%[46.1 µM] | 0%[46.1 µM] | 5 | / | /
Nc1nc2c(s1)CC(c1ccccc1)CC2 (stereo not drawn) | 5.2µM* | 5% | ? | ? | -5% | 21%
COC(=O)c1cc(Nc2cc(C)nc3ncnn23)cc(C(=O)OC)c1 | -27% | -16% | 18% | 30 | -1% | 16%
C=C(C)c1cccc(C(C)(C)NC(=O)NCc2cccnc2)c1 | ? | -7% | 4% | -26 | 23% | 0%
CCN(CC)CCN1C(=O)C(=O)/C(=C(/O)c2ccc(S(=O)(=O)N3CCOCC3)cc2)C1c1ccccc1 (stereo not drawn) | 0% | 1% | 1%[46.1 µM] | ? | 6% | 23%
O=C(C1CCCCC1)N1C[C@H](n2cc(C3CC3)nn2)[C@@H](O)C[C@@H]1c1ccc(Cl)cc1 | / | / | / | 12 | / | /
c1ccc(Nc2ccc3ccccc3c2)cc1 | / | / | / | ? | -20% | /
CCn1c(-c2cc(Br)cc(OC)c2O)nc2cc(S(=O)(=O)N(C)C)ccc21 | 12µM* | 8% | ? | ? | ? | ?
CC(=O)OC[C@]12CC[C@H]3[C@@](C)(CC[C@H]4C(C)(C)CCC[C@]34C)[C@@H]1C[C@H](C1=CC(=O)O[C@@H]1OC(C)=O)O2 | / | / | / | / | 3% | /
Clc1cccc(Cl)c1Cn1cnc2c(N3CCCCCC3)ncnc21 | / | 7.3µM* | 4.6µM* | -81* | ? | 10µM*
O=C(Oc1ccc(C(=S)N2CCOCC2)cc1)c1ccc(Br)cc1 | 3% | -15% | 8% | -60* | -10% | 0%
O=C(NC1CCS(=O)(=O)C1)c1cccc(S(=O)(=O)N2CCCCC2)c1 (stereo not drawn) | / | 0% | -23% | 36 | 3% | -13%
O=C(CSc1n[nH]c(=O)n1Cc1ccco1)Nc1ccccc1Cl | 4.7µM* | 3% | 0% | 4 | -18% | ?
CCCNC(=O)C1(CC2CC(c3ccccc3)=NO2)CCN(C(=O)c2cc(OCC)c(OCC)c(OCC)c2)CC1 (stereo not drawn) | / | / | / | -12 | ? | /
SMILES | Pf growth 96h | LASV entry inh | MARV entry inh | HCMV antiviral | HCV inh | Pf growth 48h
C/C(=N\Nc1cccc2cccnc12)c1ccccc1O | i | ? | ? | 6 | 10% | 368%
Cc1ccc(-c2nn(C)c(=O)c3ccccc23)cc1CNC(=O)/C=C/c1ccccc1 | ? | 21µM* | ? | -14 | -53% | -8%
Cc1cccc(N2CCN(C(=O)C3CC(=O)N(c4ccc5c(c4)OCCO5)C3)CC2C)c1 (stereo not drawn) | -11% | / | / | -23 | 11µM* | -29%
Cc1ccc2c(c1)C(=O)C(=O)N2CC1COc2ccccc2O1 (stereo not drawn) | 11% | -22%[46.1 µM] | ? | -67* | -17% | -18%
O=C1C(=O)c2ccccc2C([O-])=C1[n+]1ccccc1 | 7.4µM* | / | / | -36 | 6% | 3.7µM*
CCc1cccc(NC(=O)c2cc3c(=O)[nH]c4ccccc4c3n2C)c1 | / | -15%[46.1 µM] | 5%[46.1 µM] | -66* | / | /
Cc1ccccc1CN1CCC(n2nccc2NC(=O)c2cccnc2)CC1 | 9.3µM* | 0% | 10% | 1 | 10% | ?
CCOc1ccccc1NC(=O)CSc1cn(CC(=O)N2CCCCCC2)c2ccccc12 | / | 15%[46.1 µM] | / | ? | / | /
COc1ccccc1N1CCN(C(=O)CSc2ncnc3scc(-c4ccccc4)c23)CC1 | 0% | 6.3µM* | ? | -33 | ? | -24%
C/C(=N\NC(=O)CN(c1ccccc1)S(=O)(=O)c1ccccc1[N+](=O)[O-])C(C)(C)C | 12µM* | 8% | ? | -63* | 4% | ?
COc1ccccc1OCC(=O)NCC1CCCN(C(=O)c2ccccc2C(C)=O)C1 (stereo not drawn) | 17µM* | 3% | -1% | -33 | / | 6%
CCCCN(C)c1ncnc2c1cnn2-c1cccc(Cl)c1 | / | ? | / | 87 | / | /

Assay outcomes from PubChem.
